PMP22 txn = modulates PMP22 transcription in S16 Schwann cells | actives 2% (n = 43,000) | S16 Pmp22-F2sN Schwann cells, FLuc/NLuc coincidence luminescence, 24 h | Potency, µM (titrated, usually from 57.5 µM), without a hit: at the highest dose activity change, negative = inhibition, actives largely listed as inhibitors; active means clear falling dose curves in both reporters; inconclusive means both reporters move, but less clearly or upward; inactive means either reporter flat; the % is the NLuc reporter signal; further: potency means the concentration at half of the fitted maximal effect; on the % scale 0 is the no-effect control and ±100 the full control effect
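qHTS, 1536-well. Cells seeded, compounds added by pin tool, 24 h 37C. Nano-Glo reagent 1 (lysis/FLuc), 10 min RT, read; Stop&Glo, 10 min RT, read NLuc.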
pS6 MEF inh = mTORC1 pathway inhibition measured by phospho-rpS6. actives 0.78% (n = 44,000). Potency, µM (series often up to 38.3 µM), for inactives: at the top dose activity change, negative = inhibition, hits mostly inhibitors. Tsc2-/- p53-/- MEF, phospho-rpS6 immunofluorescence/PI, 24 h;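 further: potency means the concentration at half of the fitted maximal effect; plate controls were DMSO for no effect and rapamycin for full effect; nearly all actives have a fitted effect of over 50% in size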
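Immunofluorescence of rpS6 phosphorylation in Tsc2-/-, p53-/- MEFs after 24 h compound exposure, normalized to propidium iodide signal. Activity is expressed as % positive cells, thresholded with 7.5 nM rapamycin.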
HTT-AS act = activates huntingtin-antisense promoter activity; AID 1508624; Potency, µM (top dose mostly 57.5 µM), for inactives: top-dose activity change, positive = activation, usual class: activators; HEK293 HTT-AS promoter firefly luciferase reporter, 24 h; response scale: percent change from vehicle, -100% = no light; actives 0.24% (n = 48,000); further: potency means the concentration at half of the fitted maximal effect; nearly all actives have a fitted effect of over 55% in size
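Quantitative HTS used concentration series of up to 57.5 uM final on HEK293 luciferase reporter cells, 24 h at 37 degrees C. Readout was Dual-Glo firefly luminescence.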
HTT promoter inh = inhibits huntingtin promoter activity | AID 1508623 | HEK293 HTT promoter firefly luciferase reporter, 24 h | Potency, µM (top dose mostly 57.5 µM), inactives show top-dose activity change, negative = inhibition, most hits filed as inhibitors | actives 0.93% (n = 48,000); further: potency means the concentration at half of the fitted maximal effect; nearly all actives have a fitted effect of over 50% in size
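Firefly luciferase readout (Dual-Glo, 10 min RT) after 24 h, 37 °C compound exposure (final up to 57.5 uM) of HEK293 reporter cells cultured 24 h beforehand; PTC124 at 50 uM final as control inhibitor; activity scaled vehicle 0%, zero RLU -100%.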
S16 F2sN tox = S16 Schwann cell cytotoxicity. S16 Pmp22-F2sN Schwann cells viability, CellTiter-Glo, 24 h. Potency, µM (titrated, usually from 57.5 µM), for the others: at the highest dose activity change, negative = cytotoxicity, most hits filed as cytotoxic. actives 0.48% (n = 43,000); further: potency means the concentration at half of the fitted maximal effect; on the % scale 0 is the no-effect control and ±100 the full control effect; nearly all actives have a fitted effect of over 65% in size
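S16 Pmp22-F2sN Schwann cells (500-1,000/well) in phenol-red-free DMEM with 10% FBS received 23 nL compound by pin tool for 24 h at 37 °C. Viability was then read as CellTiter-Glo luminescence after 15 min at room temperature.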
NLuc sat counter = inhibits NanoLuc at saturating substrate, PMP22 counter-screen. Potency, µM (highest dose often 57.5 µM), without a hit: at the top dose activity change, negative = inhibition, hits mostly inhibitors. AID 1508638. shares compounds with PMP22 txn. Secreted NLuc enzyme (filtered S16 cell medium), Nano-Glo luminescence. actives 4% (n = 690); further: potency means the concentration at half of the fitted maximal effect; on the % scale 0 is the no-effect control and ±100 the full control effect
NLuc Km counter = NanoLuc inhibition at Km substrate, PMP22 artifact check | shares compounds with PMP22 txn | Potency, µM (highest dose often 57.5 µM), for the others: top-dose activity change, negative = inhibition, usual class: inhibitors | AID 1508639 | actives 5% (n = 690) | secreted NLuc enzyme, coelenterazine luminescence, Km conditions; further: potency means the concentration at half of the fitted maximal effect; on the % scale 0 is the no-effect control and ±100 the full control effect
FLuc ctr PMP22 = counter-screen for PMP22 expression modulators: firefly luciferase inhibition; shares compounds with PMP22 txn; purified P. pyralis FLuc, luminescence, 10 min; Potency, µM (series often up to 57.5 µM), for inactives: top-dose activity, negative = inhibition, actives largely listed as inhibitors; 690 tested, under 10 active; further: % of control where 0% means no effect
Target sequence (P08659 whole entry, looked up): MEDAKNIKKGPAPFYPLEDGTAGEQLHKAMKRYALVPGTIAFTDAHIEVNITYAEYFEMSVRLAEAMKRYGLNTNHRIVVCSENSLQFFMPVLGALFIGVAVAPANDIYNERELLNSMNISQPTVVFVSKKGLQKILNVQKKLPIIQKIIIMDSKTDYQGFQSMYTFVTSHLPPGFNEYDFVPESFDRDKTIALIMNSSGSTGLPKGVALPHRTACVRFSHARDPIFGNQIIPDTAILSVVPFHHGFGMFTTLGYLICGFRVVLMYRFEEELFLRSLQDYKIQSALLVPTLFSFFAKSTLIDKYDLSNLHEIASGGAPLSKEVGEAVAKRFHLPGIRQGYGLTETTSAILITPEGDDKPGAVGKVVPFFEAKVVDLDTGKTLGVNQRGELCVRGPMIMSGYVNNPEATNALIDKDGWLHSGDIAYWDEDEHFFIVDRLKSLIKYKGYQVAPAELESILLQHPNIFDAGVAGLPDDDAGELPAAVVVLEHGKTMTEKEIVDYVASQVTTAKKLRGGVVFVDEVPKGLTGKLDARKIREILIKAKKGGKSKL
S16 viab conf = confirmation of cytotoxicity in S16 Pmp22-F2sN Schwann cells (luciferase reporters placed in the Pmp22 gene) | shares compounds with PMP22 txn | S16 Schwann cells viability, CellTiter-Glo ATP luminescence, 24 h | Potency, µM (highest dose often 57.5 µM), without a hit: at the top dose activity change, negative = viability loss, hits mostly cytotoxic | actives 7% (n = 690) | AID 1508641; further: potency means the concentration at half of the fitted maximal effect; on the % scale 0 is the no-effect control and ±100 the full control effect
PMP22 txn conf = PMP22 transcription modulation, confirmatory; actives 22% (n = 690); Potency, µM (doses to about 57.5 µM), for the others: top-dose activity change, negative = inhibition, usual class: inhibitors; AID 1508646; shares compounds with PMP22 txn; S16 Schwann cells Pmp22-F2sN, dual luciferase, 24 h; active means clear falling dose curves in both reporters; inconclusive means both reporters move, but less clearly or upward; inactive means either reporter flat; the % is the FLuc reporter signal; further: potency means the concentration at half of the fitted maximal effect
PMP22 HiBiT cnf = rat PMP22 protein level modulation, confirmatory | Potency, µM (doses to about 27.9 µM), for the others: at the highest dose activity change, negative = inhibition, usual class: inhibitors | S16 Schwann cells Pmp22-HiBiT, luminescence, 48 h | shares compounds with PMP22 txn | AID 1508647 | 95 tested, under 10 active
Target sequence (P25094 whole entry, looked up): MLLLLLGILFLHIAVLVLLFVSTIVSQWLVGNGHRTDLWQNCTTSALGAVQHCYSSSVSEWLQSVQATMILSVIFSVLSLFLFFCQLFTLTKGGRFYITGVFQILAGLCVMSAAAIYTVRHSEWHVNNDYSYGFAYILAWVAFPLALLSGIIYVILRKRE
Starred values were filed as active, the others as inactive; ? = inconclusive; nt = not tested or not shown. Compounds with a hit are over-represented: about 3.6% of the library has one in this group of screens. Unless noted, the call rests on the fitted dose curve; in most records, active means well fitted curve in the direction sought with a large enough effect; inconclusive means small, poorly fitted or top-dose-only effect, or another doubt; inactive means no such curve, though single readings can be large; an effect the other way counts as inactive or inconclusive.

SMILES	PMP22 txn	pS6 MEF inh	HTT-AS act	HTT promoter inh	S16 F2sN tox	NLuc sat counter	NLuc Km counter	FLuc ctr PMP22	S16 viab conf	PMP22 txn conf	others
CC(C)(C)c1nc2c3cc[nH]c(=O)c3c3cc(F)ccc3c2[nH]1	nt	nt	-7.2%	-3.1%	nt	nt	nt	nt	nt	nt
COc1ccc(-n2c(SCC(=O)NCc3ccc(Cl)cc3)nc3ccsc3c2=O)cc1	15.8µM*	-6.3%	-26.0%	-19.8%	-2.4%	-8.3%	4.0%	-3.3%	6.5%	-28.1%
Cc1ccc(C)c(N2CCN(C(=O)c3cccc(-n4c(C)nc5cccnc54)c3)CC2)c1	?	-8.4%	-43.0%	?	?	nt	nt	nt	nt	nt
Cc1cccc(NC(=O)Cn2c(=O)c3cccn3c3ccccc32)c1C	?	?	-11.2%	-11.7%	-2.1%	-2.4%	3.0%	2.0%	14.6%	-26.0%
O=C(Nc1ccc2oc(-c3ccc(Br)cc3)nc2c1)c1cc2ccccc2o1	-23.7%	0.2%	24.5%	36.4%	12.4%	nt	nt	nt	nt	nt
COc1ccc(C2CC(=O)N(CC(=O)Nc3cccc(C)c3C)c3ccccc3S2)cc1OC (stereo not drawn)	11.9µM*	-6.7%	-37.4%	?	-5.7%	?	?	2.2%	-16.1%	-37.9%
COc1cc(Cl)c(NS(=O)(=O)c2ccc(-c3coc(C)n3)cc2)c(OC)c1	12.9µM*	?	-52.5%	?	-15.9%	?	?	-0.1%	?	-12.9%
COc1ccc(N2CCN(S(=O)(=O)CCNC(=O)Cc3ccc(-c4ccccc4)cc3)CC2)cc1	10.5µM*	-6.1%	-7.9%	-27.8%	10.6%	-9.2%	1.8%	-18.2%	-18.1%	-11.9%
Oc1ccc(NCc2ccccc2OCc2ccccc2F)cc1	20µM*	-26.5%	-1.7%	-18.1%	28.2µM*	?	?	?	-6.6%	-6.8%
CCOc1ccc(-n2nc3ccc(NC(=O)Cc4ccccc4)cc3n2)cc1	5.04µM*	2.2%	-94.3%	?	?	-5.0%	1.1%	?	3.5%	-2.4%
CCOCCCn1c(=N)c(C(=O)NC(C)c2ccccc2)cc2c(=O)n3cccc(C)c3nc21 (stereo not drawn)	15µM*	?	-30.3%	-26.3%	?	-13.2%	8.2%	-1.2%	-1.8%	?
Cc1ccc(Cl)cc1N1CCN(C(=O)c2ccc(C)c(-n3c(C)nc4cccnc43)c2)CC1	18.9µM*	-3.0%	-52.2%	?	?	21.7µM*	19.3µM*	6.6%	-14.3%	?
CC(=O)OCC(=O)[C@@]12OC(C)(C)O[C@H]1C[C@H]1[C@@H]3C[C@H](F)C4=CC(=O)C=C[C@]4(C)[C@@]3(F)[C@@H](O)C[C@@]12C	nt	nt	0.6%	5.8%	nt	nt	nt	nt	nt	nt
Cc1ccccc1CNC(=O)C1CCCN(c2nnc(-n3c(C)ccc3C)s2)C1 (stereo not drawn)	15.6µM*	-9.6%	-13.1%	-13.2%	?	-10.1%	?	-0.2%	6.8%	-36.7%
Cc1cccc(CCNc2ncnc3onc(-c4ccc(Cl)cc4)c23)c1	18.9µM*	1.4%	-41.1%	?	-18.8%	-0.5%	-1.3%	-5.6%	?	?
Cc1ccc(CNC(=O)CSc2nc3ccsc3c(=O)n2-c2ccc(Br)cc2)cc1	?	-4.6%	-14.3%	-11.8%	3.9%	nt	nt	nt	nt	nt
Cc1cnc(-c2cnc(NCCNc3ccc(C#N)cn3)nc2-c2ccc(Cl)cc2Cl)[nH]1	nt	nt	-21.4%	-22.4%	nt	nt	nt	nt	nt	nt
COc1ccc(-c2noc(CSc3nnc(-c4ccncc4)n3-c3ccc(C)c(C)c3)n2)cc1	12.6µM*	-4.8%	-30.7%	-16.7%	-24.4%	?	?	-2.2%	?	?
Cc1cc(C)cc(NC(=O)Cn2c(=O)n(Cc3ccco3)c(=O)c3oc4ccccc4c32)c1	?	-10.9%	-20.7%	-26.4%	-8.7%	nt	nt	nt	nt	nt
CC(C)OCCCNc1ncnc2sc3c(c12)CCCC3	14.1µM*	-20.2%	-39.0%	?	-10.0%	-2.6%	-2.7%	-8.7%	-7.5%	-5.9%
Cc1cccn2c(=O)c3cc(C(=O)NC(C)c4ccccc4)c(=N)n(CCOCCO)c3nc12 (stereo not drawn)	-28.0%	0.8%	-5.1%	-0.9%	5.3%	nt	nt	nt	nt	nt
N=c1n(CCN2CCCCC2)c2ccccc2n1CC(O)COc1ccccc1 (stereo not drawn)	?	nt	-50.4%	?	-20.7%	nt	nt	nt	nt	nt
CS(=O)(=O)c1ccc(C(=O)Nc2ccc(Cl)c(-c3ccccn3)c2)c(Cl)c1	nt	nt	-4.2%	16.9%	nt	nt	nt	nt	nt	nt
COc1ccc(-c2noc(CSc3nnc(-c4ccncc4)n3-c3cccc(C)c3)n2)cc1OC	10µM*	1.4%	-28.7%	?	-2.6%	?	?	-11.8%	-16.0%	-57.3%
CCNC(=O)Nc1ccc2ncc(Nc3ccc(C)cc3)nc2n1	nt	nt	-1.5%	11.7%	nt	nt	nt	nt	nt	nt
CCN(Cc1ccccc1)C(=O)Cn1c(=O)n(-c2ccccc2)c(=O)c2c1c1cc(C)ccc1n2C	17.9µM*	2.9%	-14.6%	-15.1%	?	-6.2%	1.4%	4.3%	18.5%	?
O=C(COc1ccc(F)cc1)Nc1ccc2nc(SCC(=O)N3CCc4ccccc43)sc2c1	3.03µM*	-0.6%	-11.7%	-10.4%	12.5%	?	-11.4%	-0.5%	-20.1%	?
Clc1cccc(N2CCN(c3ncnc4c3nc3n4CCCCC3)CC2)c1	20µM*	-21.1%	-61.3%	10µM*	-10.2%	?	13.7µM*	-2.9%	?	?
COc1ccccc1N1CCN(c2ncnc3c2cnn3-c2cc(Cl)ccc2C)CC1	8.43µM*	2.6%	-22.9%	?	?	?	?	2.8%	?	?
